# Screening data: PubChem BioAssay, The Scripps Research Institute Molecular Screening Center
# The list is not random: actives were taken first. Their share in the collection is about 3.4%.
# TEAD-YAP block: TEAD-YAP interaction inhibition | HEK-TIYL cells, TEAD-Gal4/YAP UAS-luciferase luminescence | inhibition, % at 9.12 µM | hit rate 1.4% among 640,000 | AID 1259422; in the data active = inhibition above about 32%;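 note: 0% = median of test compound wells and 100% = reference inhibitor wells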
# FBW7 act: human FBW7 E3 ligase activation, primary screen | Q969H0 | AlphaScreen FBW7–phospho-cyclin E peptide binding, activator screen | normalized activity (activation), % at 26.1 µM | hit rate 0.13% among 650,000; in the data active = normalized activity above about 1.9%;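 note: purified mutant Fbw7 with reduced substrate affinity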
# MITF primary: inhibitors of human MITF | AlphaScreen MITF homodimerization, bead proximity signal | inhibition, % at 2.6 µM | hit rate 0.91% among 650,000; in the data active = inhibition above about 50%;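 note: 0% = vehicle wells with protein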
# Target sequence (O75030 whole entry, looked up): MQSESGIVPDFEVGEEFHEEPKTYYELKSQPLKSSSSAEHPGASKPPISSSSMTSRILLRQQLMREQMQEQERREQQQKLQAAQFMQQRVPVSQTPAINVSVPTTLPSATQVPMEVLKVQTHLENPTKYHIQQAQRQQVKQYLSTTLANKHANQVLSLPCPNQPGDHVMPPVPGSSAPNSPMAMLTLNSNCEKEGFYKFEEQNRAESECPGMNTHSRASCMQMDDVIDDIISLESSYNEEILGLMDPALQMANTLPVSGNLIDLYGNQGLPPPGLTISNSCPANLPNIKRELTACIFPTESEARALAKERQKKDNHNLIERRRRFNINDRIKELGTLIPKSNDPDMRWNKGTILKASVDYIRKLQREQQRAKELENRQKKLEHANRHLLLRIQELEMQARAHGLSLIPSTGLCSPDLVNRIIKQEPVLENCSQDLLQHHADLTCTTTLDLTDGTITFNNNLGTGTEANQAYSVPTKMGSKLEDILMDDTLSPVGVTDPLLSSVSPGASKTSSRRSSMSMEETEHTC
# GPR151 activ: activates the human receptor GPR151. PathHunter beta-arrestin GPR151 cells, luminescence. activation, % at 11.2 µM. hit rate 1% among 650,000. AID 1508602; in the data active = activation above about 4.9%;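 note: 0% = median of compound wells and 100% = cells with positive control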
# Active calls of the source: *.
SMILES,TEAD-YAP block,FBW7 act,MITF primary,GPR151 activ
CCOC(=O)CSc1nc2cc(C(=O)N(CC)CC)ccc2c(=O)n1C1CCCCC1,-7,0,-12,1
O=C(CSc1nnc(SCC(=O)NCc2ccccc2)s1)NCc1ccccc1,13,0,7,0
Cc1ccc(C(NC(=O)C(C)C)c2ccc3cccnc3c2O)cc1 (centres undefined),86*,-1,21,0
CCCN1CCN(CCCNC(=O)Cc2noc3ccccc23)CC1,-1,0,-3,-1
COC1=C/C(=C/c2c(N)n3nc(-c4ccccc4Cl)sc3nc2=O)C=CC1=O,-12,0,-6,-2
COc1ccc(Cl)cc1NC(=O)c1ccc(F)cc1,5,2.3*,16,0
CC(=O)c1cccc(NC(=O)/C(=C/c2ccco2)NC(=O)c2ccco2)c1,-10,0,0,1
CCCn1c(-c2ccc(N(C)C)cc2)nc2ccccc21,-28,0,-5,0
COCCCNC(=O)c1ccccc1-c1nc(-c2ccc(Cl)cc2)no1,-7,0,11,-1
CCCc1cc(-c2oncc2-c2ccc3c(c2)OCCO3)c(O)cc1OC,51*,0,-4,0
COC(=O)c1ccccc1NC(=O)NNC(=O)c1csc(C)c1-c1ccc(C)cc1,33*,0,1,2
CCOC(=O)C(NC(=O)CC)(Nc1sc2c(c1C(=O)OC)CCN(C)C2)C(F)(F)F (centres undefined),-11,3.4*,-6,-1
CNC(=O)c1ccccc1Nc1cc(NC(=O)Cc2cccs2)ncc1C(F)(F)F,74*,0,8,-1
CCOC(=O)C1CCN(c2ccc([N+](=O)[O-])cc2C(=O)Nc2cc(OC)cc3cccnc23)CC1,-12,2.1*,16,-1
Cc1cc(C)nc(Nc2ccc(Oc3ccccc3)cc2)n1,46*,0,7,-2
Cc1ccc(S(=O)(=O)Nc2ccccc2C(=O)Nc2nccs2)cc1,39*,0,21,0
O=C(c1cc2n(n1)C(C(F)(F)F)CC(c1ccccc1)N2)N1CCN(Cc2ccccc2)CC1 (centres undefined),-4,0,-1,-1
Cc1ccc(NC(=O)c2sc3ncnc(N4CCN(c5ccccc5F)CC4)c3c2C)c(Br)c1,-5,2.0*,24,1
O=C(O)c1cc(-c2ccc3c(c2)OCO3)nc2cc3c(cc12)OCCO3,32*,0,16,0
Cc1ccc(N2CCN(C(=O)Cc3nn(C)c(=O)c4ccccc34)CC2C)cc1 (centres undefined),38*,0,5,0
COc1ccc(/C=C/C(=O)NCCCN2CCC(N(C)C3CCCCC3C)CC2)cc1 (centres undefined),1,0,-1,1
CCOC(=O)c1c(NC(=O)CSc2nnc(CNC(=O)Cc3ccccc3)n2-c2cccc(Cl)c2)sc2c1CCC2,-5,0,-1,-1
N#CC1=C(N)Oc2c(ccc3cccnc23)C1c1ccccc1Cl (centres undefined),17,-1,3,-2
Nc1nc2ccccc2n1C(=O)c1ccc(F)cc1,52*,0,1,-5
Brc1ccc(Nc2nc(-c3ccccn3)cs2)cc1,-28,0,21,1
SMILES,TEAD-YAP block,FBW7 act,MITF primary,GPR151 activ
Cc1ccc(O)c(/C=N/NC(=O)c2ccccn2)c1,-13,-1,57*,-4
CC(C)(C)c1nnc(N/N=C/c2ccccc2O)[nH]c1=O,82*,0,96*,1
N#Cc1ccccc1Cn1nc(-c2cccc3ncccc23)oc1=O,53*,0,14,0
O=C(Nc1ccc(Br)cc1)c1ccc(F)c(S(=O)(=O)NCc2ccco2)c1,43*,0,-4,0
Cc1ccc(C(=O)COC(=O)c2ccccc2[N+](=O)[O-])cc1C,49*,0,19,-4
c1ccc2[nH]c(CNc3nc(N4CCN(Cc5ccc6c(c5)OCO6)CC4)nc4c3ncn4C3CCCCC3)nc2c1,41*,0,-1,3
CCOc1ccc2nc(NC(=O)C(C)(C)C)sc2c1,63*,0,8,0
CC(C)CNc1nccn2c(-c3cccc(O)c3)cnc12,-6,0,-2,0
CCOC(=O)c1c(NC(=O)/C=C/C(=O)O)sc2c1CCCCC2,21,0,-4,2
Cn1c(COc2cccc3ccccc23)nnc1SCCN1CCCC1,4,0,-2,1
CCNc1nc(C#N)nc(N2CCCCC2)n1,41*,0,3,2
CCOC(=O)c1c2c(n(C)c1CN(C)C)C(=O)C(=O)c1ccc(Br)cc1-2,96*,0,8,-2
COc1ccc(S(=O)(=O)Nc2ccc(OC)c(OC)c2)cc1Cl,38*,0,-2,2
COc1c(OC(C)=O)ccc(/C=N/NC(=O)COc2c(C)ccc(C)c2C)c1[N+](=O)[O-],52*,1,7,2
CCOC(=O)c1ccc(NC(=O)c2ccc(C)c(S(=O)(=O)N3CCOCC3)c2)cc1,37*,0,3,1
C=CCNCCOc1cc(C)cc(C(C)C)c1,-13,0,-19,-1
COc1cccc(CN2CCSCC2)c1OC,-6,0,32,0
CCOC(=O)c1c(N)sc(C(=O)Nc2ccccc2)c1C,32*,0,3,-5
CCOc1ccc2nc(N3CCN(S(=O)(=O)c4ccccc4)CC3)sc2c1,13,0,2,0
C/C=C/COC(=O)C1=C(C)NC(=O)NC1c1ccccc1Cl (centres undefined),47*,1,-2,1
COc1ccc(-c2nsc3c(N4CCCCC4C)ncnc23)cc1 (centres undefined),93*,0,10,-1
CCCNc1cc(-c2c(C)nn(C)c2C)ncn1,-9,0,14,1
O=C(Nc1ccccc1)N1CCN(c2nc(-c3ccc(F)cc3)cs2)CC1,-2,1,12,0
Cc1ccccc1OCC(=O)Nc1nccs1,50*,0,3,-10
N#Cc1c(NC(=O)c2cc(Cl)ccc2[N+](=O)[O-])sc2c1CCC2,37*,0,10,3
SMILES,TEAD-YAP block,FBW7 act,MITF primary,GPR151 activ
O=C(Nc1cnn(-c2ccc(C(=O)NC3CCc4ccccc43)cc2)c1)c1ccoc1 (centres undefined),56*,1,13,-1
O=C1OC2(CCCCC2)OC(=O)C1=Cc1ccc(Br)o1,-4,0,74*,-1
Cc1ccc(/C=N/NC(=O)CNc2ccccc2C)cc1,44*,0,-15,-1
COc1ccccc1NC(=O)NNC(=O)c1cc2occc2[nH]1,9,0,6,2
COc1cccc(-c2nnc3n2N=C(c2ccc(Br)cc2)CS3)c1,0,0,0,1
COc1cccc(CNC(=O)c2cc3c(C)nc4ccccc4c3o2)c1,25,0,2,0
